The source of these data is ChEMBL document CHEMBL1961873, “Compounds: GSK PKIS; Assays: Nanosyn kinase panel” (2012).

In test [1] the target is T1, Mitogen-activated protein kinase 12 (Homo sapiens) (UniProt P53778).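 Also: values are averaged p38gamma kinase inhibition readings, compounds tested at 1 µM.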
T1 sequence (whole entry): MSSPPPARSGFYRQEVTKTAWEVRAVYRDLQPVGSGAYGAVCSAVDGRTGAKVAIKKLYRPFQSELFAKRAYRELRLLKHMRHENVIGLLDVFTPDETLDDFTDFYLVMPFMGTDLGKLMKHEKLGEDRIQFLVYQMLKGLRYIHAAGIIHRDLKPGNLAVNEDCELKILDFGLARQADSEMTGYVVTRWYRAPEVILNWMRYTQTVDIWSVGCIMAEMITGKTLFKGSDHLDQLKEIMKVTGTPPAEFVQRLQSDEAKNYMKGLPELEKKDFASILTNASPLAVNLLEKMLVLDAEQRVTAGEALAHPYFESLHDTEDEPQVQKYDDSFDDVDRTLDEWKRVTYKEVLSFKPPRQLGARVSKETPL
The conditions noted are these: at 1 µM.

In test [2] the target is SRSF protein kinase 1 (Homo sapiens) (UniProt Q96SB4). The conditions noted are these: at 0.1 µM.
Sequence of SRSF protein kinase 1 (Homo sapiens) (Q96SB4 whole entry): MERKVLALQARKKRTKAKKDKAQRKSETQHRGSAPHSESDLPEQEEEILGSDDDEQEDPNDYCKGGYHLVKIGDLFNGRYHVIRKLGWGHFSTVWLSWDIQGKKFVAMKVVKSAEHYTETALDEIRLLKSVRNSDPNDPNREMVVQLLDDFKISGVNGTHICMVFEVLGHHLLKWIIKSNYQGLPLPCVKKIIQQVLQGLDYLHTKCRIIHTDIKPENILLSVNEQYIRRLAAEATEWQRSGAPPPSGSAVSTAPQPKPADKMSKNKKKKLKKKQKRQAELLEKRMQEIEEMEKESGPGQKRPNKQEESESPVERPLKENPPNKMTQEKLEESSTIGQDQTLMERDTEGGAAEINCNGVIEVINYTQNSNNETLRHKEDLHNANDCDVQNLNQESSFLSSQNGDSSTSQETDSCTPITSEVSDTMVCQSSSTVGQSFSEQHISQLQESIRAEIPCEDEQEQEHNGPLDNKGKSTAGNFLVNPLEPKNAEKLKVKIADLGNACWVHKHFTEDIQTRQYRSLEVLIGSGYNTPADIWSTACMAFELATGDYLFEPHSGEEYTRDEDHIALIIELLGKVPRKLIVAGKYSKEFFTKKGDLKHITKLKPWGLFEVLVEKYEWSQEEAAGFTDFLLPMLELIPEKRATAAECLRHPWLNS
Test [3] shares this target. Particulars: at 1 µM.
For test [4], the target named is Phosphatidylinositol 4,5-bisphosphate 3-kinase catalytic subunit alpha isoform (Homo sapiens) (UniProt P42336). Particulars: at 0.1 µM.
Sequence of Phosphatidylinositol 4,5-bisphosphate 3-kinase catalytic subunit alpha isoform (Homo sapiens) (P42336 whole entry, canonical isoform): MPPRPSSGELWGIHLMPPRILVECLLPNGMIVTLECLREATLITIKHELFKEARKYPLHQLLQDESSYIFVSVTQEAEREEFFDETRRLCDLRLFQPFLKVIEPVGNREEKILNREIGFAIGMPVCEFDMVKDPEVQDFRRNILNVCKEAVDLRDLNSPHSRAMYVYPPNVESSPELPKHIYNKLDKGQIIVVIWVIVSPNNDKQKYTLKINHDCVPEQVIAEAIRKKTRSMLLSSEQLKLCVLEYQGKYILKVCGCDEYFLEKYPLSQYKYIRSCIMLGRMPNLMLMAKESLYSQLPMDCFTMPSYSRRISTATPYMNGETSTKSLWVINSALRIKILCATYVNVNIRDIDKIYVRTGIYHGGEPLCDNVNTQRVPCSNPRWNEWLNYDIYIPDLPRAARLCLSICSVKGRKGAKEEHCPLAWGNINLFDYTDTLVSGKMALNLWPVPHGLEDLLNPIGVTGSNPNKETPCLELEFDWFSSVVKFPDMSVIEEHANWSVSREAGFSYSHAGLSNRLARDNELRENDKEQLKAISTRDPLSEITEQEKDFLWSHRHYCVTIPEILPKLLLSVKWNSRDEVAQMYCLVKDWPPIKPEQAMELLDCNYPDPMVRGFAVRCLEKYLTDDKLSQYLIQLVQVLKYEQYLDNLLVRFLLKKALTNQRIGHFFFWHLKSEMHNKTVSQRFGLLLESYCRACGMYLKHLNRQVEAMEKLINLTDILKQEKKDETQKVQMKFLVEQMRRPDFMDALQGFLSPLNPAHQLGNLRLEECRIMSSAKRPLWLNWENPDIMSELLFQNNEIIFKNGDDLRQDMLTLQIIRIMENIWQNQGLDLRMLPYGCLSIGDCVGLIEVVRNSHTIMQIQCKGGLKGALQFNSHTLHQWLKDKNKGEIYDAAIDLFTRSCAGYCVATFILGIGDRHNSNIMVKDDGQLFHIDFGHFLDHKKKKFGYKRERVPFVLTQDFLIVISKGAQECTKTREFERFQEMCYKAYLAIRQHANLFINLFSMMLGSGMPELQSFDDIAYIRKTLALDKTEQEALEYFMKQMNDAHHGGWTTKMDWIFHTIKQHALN
Test [5] has the same target. Particulars: at 1 µM.
Test [6] deals with T2, Phosphatidylinositol 4,5-bisphosphate 3-kinase catalytic subunit delta isoform (Homo sapiens) (UniProt O00329).
T2 sequence (whole entry): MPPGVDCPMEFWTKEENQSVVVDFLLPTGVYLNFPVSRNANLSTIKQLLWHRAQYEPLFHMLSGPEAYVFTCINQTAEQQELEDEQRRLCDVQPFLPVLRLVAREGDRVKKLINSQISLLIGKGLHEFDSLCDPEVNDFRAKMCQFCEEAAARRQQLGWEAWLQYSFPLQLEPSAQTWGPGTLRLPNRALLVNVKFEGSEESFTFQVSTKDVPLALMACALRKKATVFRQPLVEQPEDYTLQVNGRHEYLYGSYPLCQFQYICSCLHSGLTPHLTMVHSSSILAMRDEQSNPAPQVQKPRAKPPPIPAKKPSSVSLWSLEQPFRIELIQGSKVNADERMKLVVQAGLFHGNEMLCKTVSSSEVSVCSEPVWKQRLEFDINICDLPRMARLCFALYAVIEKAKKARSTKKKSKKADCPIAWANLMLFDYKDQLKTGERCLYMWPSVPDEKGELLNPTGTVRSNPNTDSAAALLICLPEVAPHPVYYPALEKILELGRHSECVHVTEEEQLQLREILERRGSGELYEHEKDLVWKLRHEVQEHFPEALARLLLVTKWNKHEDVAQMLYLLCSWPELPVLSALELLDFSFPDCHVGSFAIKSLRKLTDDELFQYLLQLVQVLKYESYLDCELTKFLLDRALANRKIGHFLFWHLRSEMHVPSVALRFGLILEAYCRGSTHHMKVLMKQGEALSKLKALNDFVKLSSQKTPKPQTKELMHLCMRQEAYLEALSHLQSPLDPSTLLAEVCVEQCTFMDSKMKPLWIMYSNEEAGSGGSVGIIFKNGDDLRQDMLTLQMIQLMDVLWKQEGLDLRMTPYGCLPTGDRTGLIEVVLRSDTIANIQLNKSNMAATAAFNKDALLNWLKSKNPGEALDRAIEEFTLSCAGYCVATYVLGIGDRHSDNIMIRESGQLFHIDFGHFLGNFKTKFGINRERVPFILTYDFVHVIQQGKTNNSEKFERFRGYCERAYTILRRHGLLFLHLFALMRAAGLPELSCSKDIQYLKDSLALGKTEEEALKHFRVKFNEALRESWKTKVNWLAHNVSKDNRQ
Particulars: at 0.1 µM.

Test [7] concerns the target T2, Phosphatidylinositol 4,5-bisphosphate 3-kinase catalytic subunit delta isoform (Homo sapiens). The conditions noted are these: at 1 µM.
Test [8] concerns the target Phosphatidylinositol 4-kinase beta (Homo sapiens) (UniProt Q9UBF8). The conditions noted are these: at 0.1 µM.
Test [9] shares this target. The conditions noted are these: at 1 µM.
Test [10] addresses Sphingosine kinase 1 (Homo sapiens) (UniProt Q9NYA1). The conditions noted are these: at 0.1 µM.
The target is the same in test [11]. Particulars: at 1 µM.
Test [12] has as its target T3, Sphingosine kinase 2 (Homo sapiens) (UniProt Q9NRA0).
T3 sequence (whole entry): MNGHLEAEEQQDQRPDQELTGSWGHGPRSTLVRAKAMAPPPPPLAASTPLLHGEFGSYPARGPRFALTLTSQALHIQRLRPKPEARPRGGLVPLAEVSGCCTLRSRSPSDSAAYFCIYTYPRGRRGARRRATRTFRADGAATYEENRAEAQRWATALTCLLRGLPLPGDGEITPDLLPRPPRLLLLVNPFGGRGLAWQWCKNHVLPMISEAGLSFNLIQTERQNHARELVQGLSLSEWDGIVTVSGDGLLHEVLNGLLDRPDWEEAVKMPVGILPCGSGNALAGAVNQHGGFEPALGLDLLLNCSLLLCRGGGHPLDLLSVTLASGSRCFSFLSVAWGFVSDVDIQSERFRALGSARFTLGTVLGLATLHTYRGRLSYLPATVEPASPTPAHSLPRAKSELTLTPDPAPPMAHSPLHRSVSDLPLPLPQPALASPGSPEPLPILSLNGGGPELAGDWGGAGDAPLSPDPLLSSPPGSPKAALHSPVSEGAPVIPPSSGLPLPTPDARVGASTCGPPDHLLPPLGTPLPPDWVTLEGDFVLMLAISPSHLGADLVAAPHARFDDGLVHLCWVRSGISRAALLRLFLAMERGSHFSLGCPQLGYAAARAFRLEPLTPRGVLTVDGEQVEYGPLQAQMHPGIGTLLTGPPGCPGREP
The conditions noted are these: at 0.1 µM.

Test [13] addresses T3, Sphingosine kinase 2 (Homo sapiens). The conditions noted are these: at 1 µM.
Test [14] has as its target Casein kinase II subunit alpha (Homo sapiens) (UniProt P68400). Particulars: at 0.1 µM.
The target is the same in test [15]. The conditions noted are these: at 1 µM.
In test [16] the target is T4, Inhibitor of nuclear factor kappa-B kinase subunit alpha (Homo sapiens) (UniProt O15111).
T4 sequence (whole entry): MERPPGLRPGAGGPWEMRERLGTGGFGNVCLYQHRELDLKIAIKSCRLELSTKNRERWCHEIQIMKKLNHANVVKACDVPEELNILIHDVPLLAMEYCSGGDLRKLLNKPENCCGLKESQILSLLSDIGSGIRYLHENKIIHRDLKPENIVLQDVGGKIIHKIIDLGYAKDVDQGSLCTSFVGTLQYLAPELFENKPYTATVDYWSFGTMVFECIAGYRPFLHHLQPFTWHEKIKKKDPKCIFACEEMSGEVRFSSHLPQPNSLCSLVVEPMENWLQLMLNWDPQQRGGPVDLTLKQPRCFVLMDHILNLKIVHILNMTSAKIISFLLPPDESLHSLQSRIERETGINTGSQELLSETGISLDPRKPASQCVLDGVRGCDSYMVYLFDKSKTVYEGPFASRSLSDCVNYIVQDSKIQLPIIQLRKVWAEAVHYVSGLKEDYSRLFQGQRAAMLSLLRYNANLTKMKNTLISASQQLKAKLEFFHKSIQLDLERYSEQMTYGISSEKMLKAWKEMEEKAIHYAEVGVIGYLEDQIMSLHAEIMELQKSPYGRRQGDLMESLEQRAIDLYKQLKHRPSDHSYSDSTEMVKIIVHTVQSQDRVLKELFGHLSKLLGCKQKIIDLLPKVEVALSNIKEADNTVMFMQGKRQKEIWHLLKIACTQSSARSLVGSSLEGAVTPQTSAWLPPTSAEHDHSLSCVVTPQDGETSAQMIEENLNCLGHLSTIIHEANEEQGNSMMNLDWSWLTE
Particulars: at 0.1 µM.

Test [17] deals with T4, Inhibitor of nuclear factor kappa-B kinase subunit alpha (Homo sapiens). The conditions noted are these: at 1 µM.
Test [18] deals with T5, Inhibitor of nuclear factor kappa-B kinase subunit beta (Homo sapiens) (UniProt O14920).
T5 sequence (whole entry): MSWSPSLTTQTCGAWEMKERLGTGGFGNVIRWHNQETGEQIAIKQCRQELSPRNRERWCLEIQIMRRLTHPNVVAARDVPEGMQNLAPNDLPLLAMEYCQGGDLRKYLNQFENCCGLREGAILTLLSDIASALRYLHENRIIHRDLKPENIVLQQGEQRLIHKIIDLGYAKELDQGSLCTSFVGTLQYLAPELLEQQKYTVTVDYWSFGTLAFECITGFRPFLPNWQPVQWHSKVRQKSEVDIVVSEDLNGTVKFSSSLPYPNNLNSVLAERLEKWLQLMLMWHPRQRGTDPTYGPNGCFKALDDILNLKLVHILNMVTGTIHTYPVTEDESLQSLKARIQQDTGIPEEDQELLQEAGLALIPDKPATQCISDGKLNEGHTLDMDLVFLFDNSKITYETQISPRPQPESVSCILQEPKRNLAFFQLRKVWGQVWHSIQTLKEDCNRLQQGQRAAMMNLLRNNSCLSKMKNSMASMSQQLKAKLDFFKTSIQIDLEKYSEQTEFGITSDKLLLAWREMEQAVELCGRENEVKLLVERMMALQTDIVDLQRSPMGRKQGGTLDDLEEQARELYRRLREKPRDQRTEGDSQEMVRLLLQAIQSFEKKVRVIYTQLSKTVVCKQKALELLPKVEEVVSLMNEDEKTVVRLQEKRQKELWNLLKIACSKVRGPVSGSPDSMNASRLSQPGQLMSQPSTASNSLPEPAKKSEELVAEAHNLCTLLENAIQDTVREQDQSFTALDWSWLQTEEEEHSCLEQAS
The conditions noted are these: at 0.1 µM.

The target in test [19] is T5, Inhibitor of nuclear factor kappa-B kinase subunit beta (Homo sapiens). The conditions noted are these: at 1 µM.
The target in test [20] is T6, Inhibitor of nuclear factor kappa-B kinase subunit epsilon (Homo sapiens) (UniProt Q14164).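 Also: mean inhibition of IKKε reported, from the GSK PKIS dataset.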
T6 sequence (whole entry): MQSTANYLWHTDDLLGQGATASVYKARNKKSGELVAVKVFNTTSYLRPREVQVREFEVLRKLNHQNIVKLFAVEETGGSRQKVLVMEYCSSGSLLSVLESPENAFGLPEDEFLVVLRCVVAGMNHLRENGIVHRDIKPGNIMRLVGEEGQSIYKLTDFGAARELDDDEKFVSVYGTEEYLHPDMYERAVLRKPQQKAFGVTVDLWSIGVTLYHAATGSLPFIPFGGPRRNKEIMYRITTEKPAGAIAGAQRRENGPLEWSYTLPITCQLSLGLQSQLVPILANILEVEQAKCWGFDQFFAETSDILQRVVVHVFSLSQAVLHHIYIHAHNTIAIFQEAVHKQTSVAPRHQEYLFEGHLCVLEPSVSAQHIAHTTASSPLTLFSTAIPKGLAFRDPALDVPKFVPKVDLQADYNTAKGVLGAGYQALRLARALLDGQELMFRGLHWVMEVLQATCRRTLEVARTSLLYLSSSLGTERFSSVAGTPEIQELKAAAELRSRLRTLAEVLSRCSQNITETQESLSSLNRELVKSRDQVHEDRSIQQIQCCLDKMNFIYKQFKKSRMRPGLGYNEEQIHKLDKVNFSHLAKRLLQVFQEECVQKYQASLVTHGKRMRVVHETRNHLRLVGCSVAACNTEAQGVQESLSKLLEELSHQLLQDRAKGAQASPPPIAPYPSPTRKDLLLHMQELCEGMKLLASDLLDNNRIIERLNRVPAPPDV
Particulars: at 0.1 µM.

The inhibition is the relative decrease from the control value, in per cent.

Sequence of Casein kinase II subunit alpha (Homo sapiens) (P68400 whole entry, looked up): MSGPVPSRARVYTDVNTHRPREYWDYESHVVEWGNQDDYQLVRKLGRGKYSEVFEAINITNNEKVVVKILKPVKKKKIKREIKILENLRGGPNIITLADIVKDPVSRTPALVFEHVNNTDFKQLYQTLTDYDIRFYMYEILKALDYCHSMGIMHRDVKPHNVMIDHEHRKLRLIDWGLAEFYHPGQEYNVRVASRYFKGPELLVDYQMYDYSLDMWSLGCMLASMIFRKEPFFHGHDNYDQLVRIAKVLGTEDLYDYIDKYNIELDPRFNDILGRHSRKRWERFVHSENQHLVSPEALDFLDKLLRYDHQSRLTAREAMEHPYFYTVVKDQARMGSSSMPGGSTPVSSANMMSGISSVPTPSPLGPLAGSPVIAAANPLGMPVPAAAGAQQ
Sequence of Sphingosine kinase 1 (Homo sapiens) (Q9NYA1 whole entry): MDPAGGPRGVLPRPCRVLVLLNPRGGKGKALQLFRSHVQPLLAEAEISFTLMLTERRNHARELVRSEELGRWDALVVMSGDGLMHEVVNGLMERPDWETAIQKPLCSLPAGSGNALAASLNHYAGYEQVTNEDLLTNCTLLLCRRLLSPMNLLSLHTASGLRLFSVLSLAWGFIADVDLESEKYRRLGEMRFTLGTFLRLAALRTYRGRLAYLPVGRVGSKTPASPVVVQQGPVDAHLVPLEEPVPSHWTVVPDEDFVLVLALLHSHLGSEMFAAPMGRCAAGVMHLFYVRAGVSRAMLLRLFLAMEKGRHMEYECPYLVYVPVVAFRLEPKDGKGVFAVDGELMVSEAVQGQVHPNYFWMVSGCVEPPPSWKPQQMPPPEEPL
Sequence of Phosphatidylinositol 4-kinase beta (Homo sapiens) (Q9UBF8 2-816 limits assumed): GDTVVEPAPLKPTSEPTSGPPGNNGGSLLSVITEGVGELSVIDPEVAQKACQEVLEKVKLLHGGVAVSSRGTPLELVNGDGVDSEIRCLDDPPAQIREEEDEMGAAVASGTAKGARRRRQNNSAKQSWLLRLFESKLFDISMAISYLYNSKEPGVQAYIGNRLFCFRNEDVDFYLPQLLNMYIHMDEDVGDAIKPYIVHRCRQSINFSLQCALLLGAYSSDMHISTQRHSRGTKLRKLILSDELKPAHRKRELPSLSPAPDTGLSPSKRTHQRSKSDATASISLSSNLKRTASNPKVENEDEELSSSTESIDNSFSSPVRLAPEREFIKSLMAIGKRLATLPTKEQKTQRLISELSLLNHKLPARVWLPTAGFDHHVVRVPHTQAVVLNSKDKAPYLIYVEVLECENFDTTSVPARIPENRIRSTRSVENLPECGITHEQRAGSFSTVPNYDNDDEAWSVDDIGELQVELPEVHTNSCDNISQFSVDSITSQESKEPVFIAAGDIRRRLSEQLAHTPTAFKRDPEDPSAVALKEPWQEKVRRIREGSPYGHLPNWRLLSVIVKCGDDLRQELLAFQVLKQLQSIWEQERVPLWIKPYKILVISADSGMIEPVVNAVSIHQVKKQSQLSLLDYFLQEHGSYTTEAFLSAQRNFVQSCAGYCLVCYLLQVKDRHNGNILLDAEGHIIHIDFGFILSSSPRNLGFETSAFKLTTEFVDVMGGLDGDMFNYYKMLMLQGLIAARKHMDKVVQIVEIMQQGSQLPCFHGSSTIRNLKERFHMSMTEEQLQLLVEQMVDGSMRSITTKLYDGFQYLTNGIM

Turning to `CN(c1ccc(NC(=O)Nc2ccc(OC(F)(F)F)cc2)cc1)c1ccnc(Nc2cccc(S(N)(=O)=O)c2)n1`, the inhibition is 11.2% in test [1]; -0.74% in test [2]; 1.1% in test [3]; 2.98% in test [4]; 5.04% in test [5]; 1.08% in [6]. The inhibition in test [7] is 3.29%; in [8], -1.47%; in test [9] it was 3.37%; in [10], -0.13%; in test [11], 0.54%; in test [12], -0.4%. In addition, the inhibition in test [13] worked out at 1.23%; in test [14] it was 2.7%; in [15] it was 1.68%; in [16], 8.41%; in [17] it was 3.54%; in test [18], 3.29%. Moreover, the inhibition is 2.85% in [19] and 5.07% in [20].
Take `N#Cc1cccc(Nc2nccc(-c3cnn4ncccc34)n2)c1`: the inhibition came out at 26.4% in [1]; 0.8% in test [2]; 23% in test [3]; 6.65% in test [4]; 23.3% in [5]; 3.45% in test [6]. Moreover, the inhibition in [7] was 21.2%; in test [8], -5.91%; in test [9] it was 14.8%; in test [10] it was -0.07%; in [11], -1.39%; in test [12] it was 0%. Moreover, the inhibition in test [13] is -6.48%; in [14], 20.4%; in [15], 63.9%; in test [16], 9.53%; in [17], 31%; in [18], 7.83%. Besides, the inhibition was determined as 20.5% in [19] and 7.68% in test [20].
With `O=C1Nc2ccccc2/C1=C/Nc1ccc2[nH]c(=O)[nH]c2c1`, the inhibition in test [1] was 3.5%; in [2], -1.11%; in [3], -0.39%; in [4], 4.42%; in test [5], 4.19%; in test [6], 1.87%. Moreover, the inhibition in [7] was 2.83%; in test [8], -0.1%; in test [9] it was 2.4%; in test [10], 11.5%; in [11] it was -0.67%; in test [12], -0.03%. Besides, the inhibition in [13] was -2.68%; in test [14], 3.81%; in test [15] it was 13.9%; in test [16], 12.9%; in [17] it was 10.2%; in test [18], 7.85%. Also, the figures for the inhibition in test [19] and in test [20] were 11.6% and 8.71%, respectively.
